The full list was thinned out, with hits kept by preference.
TTR transcr act: TTR transcription activators in neuroblastoma reporter cells, primary screen, cell-based, luminescence, SH-SY5Y, TTR promoter Gaussia luciferase; 100% = recombinant luciferase protein wells; activation, % at 16.7 µM; 92,000 tested, 1.3% active; AID 1117267, 2014;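 active = activation above the mean of all tested compounds plus 3 SD, cut at about 9.5% in these data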;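 note: cells exposed to compounds for one day before reading; 0% = median of all test compound wells on the plate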
TTR inh HuH7: TTR promoter reporter inhibitors in hepatoma cells, counter-screen for TTR transcription activator project, cell-based, luminescence, HuH7 hepatoma; shares compounds with TTR transcr act; HuH7 TTR promoter-Gaussia luciferase reporter; inhibition, % at 16.7 µM; 1,100 tested, 4% active;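 active = average inhibition above the solvent-only control wells' mean plus 3 SD, cut at about 15% in these data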;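 note: 0% = cells with DMSO only and 100% = cells with inhibitor control FD; inhibitors lower well luminescence so higher value means more inhibition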
TTR act confirm: TTR transcription activators, retest, confirmation, cell-based, luminescence, SH-SY5Y, triplicate. shares compounds with TTR transcr act. SHSY5Y TTR promoter Gaussia luciferase; 100% = purified Lucia enzyme wells, no cells. activation, % at 16.7 µM. 1,100 tested, under 10 active;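 active = mean activation above a set limit taken from the earlier primary screen, cut at about 11% in these data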;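 note: 0% = DMSO-treated cells and 100% = recombinant Lucia luciferase without cells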
* marks the source's active call; other numbers are inactive results.

SMILES	TTR transcr act	others
O=C(c1ccco1)N1CCN(c2ccc(N3CCCCC3)nn2)CC1	0.7
Cc1cccc(NC(=O)C[n+]2cccc(C)c2)c1	-1.6
S=c1[nH]nc(-c2cc(-c3ccccc3)n[nH]2)n1/N=C/c1ccccc1	10.9*	TTR inh HuH7=-15.0;TTR act confirm=1.0
Oc1ccccc1N1CCN(c2nnnn2-c2ccccc2)CC1	0.1
O=C(Nc1cccc(F)c1)c1cc(S(=O)(=O)N2CCC(C(=O)O)CC2)ccc1F	-1.0
CCCCN(C)C(=O)c1c[nH]c2ccc(S(=O)(=O)N3CCOCC3)cc2c1=O	10.9*	TTR inh HuH7=-7.5;TTR act confirm=0.7
CCC(=O)N(C)C[C@H]1Oc2cc(Br)ccc2S(=O)(=O)N([C@@H](C)CO)C[C@H]1C	15.5*	TTR inh HuH7=-10.8;TTR act confirm=0.1
CCn1c(SCC(=O)N/N=C/c2c[nH]c3ccccc23)nnc1-c1ccc(C(C)(C)C)cc1	-3.9
O=C(C(=S)N1CCOCC1)c1c[nH]c2ccccc12	-0.7
CCC(CC)NC(=O)CSc1nnc(-c2ccc(OC)cc2)n1C(C)C	1.1
COc1ccc(C(=O)CSc2ncnc3nc[nH]c23)cc1	-1.0
COC(=O)C[C@H]1CC[C@H](NC(=O)c2cccc(F)c2)[C@@H](CO)O1	3.8
COc1ccc(Cl)cc1S(=O)(=O)NC(C)c1cnn(-c2ccccn2)c1C (configuration not stated)	0.7
O=C(Nn1c(-c2ccccc2)nc2ccccc2c1=O)c1ccco1	0.6
C[C@H](CO)N1C[C@H](C)[C@@H](CN(C)S(=O)(=O)c2ccc3ccccc3c2)OCc2cnnn2CCCC1=O	1.2
COc1ccc(-c2ccc(CN3C(C)C(=O)N(Cc4cn(CCC5OCCO5)nn4)CCS3(=O)=O)cc2)cc1OC (configuration not stated)	-0.6
O=C(CSC1=NS(=O)(=O)c2cc(F)ccc2N1)NCc1ccccc1Cl	2.2
O=C(NCCc1c[nH]c2ccccc12)OCc1cn(Cc2cccc(C(F)(F)F)c2)nn1	-2.6
Cc1ccc2nc(SCC(=O)NC3CC3)[nH]c2c1	-1.2
O=C(O)CSCC(=O)NCc1ccc(Cl)cc1	0.0
O=C1NC(=O)N(C2CCCCC2)CC1Br (configuration not stated)	25.0*	TTR inh HuH7=-3.5;TTR act confirm=-0.7
O=C(NCc1nc2ccccc2[nH]1)C1=C[C@H](C2CC2)C[C@H](OCCCCO)O1	10.1*	TTR inh HuH7=-26.0;TTR act confirm=0.0
Cc1cccc(NC(=O)c2cn(-c3ccccc3)nc2-c2ccccc2)c1	-2.2
Cc1ccc(C(=O)CC2SC(N)=NC2=O)cc1 (configuration not stated)	20.3*	TTR inh HuH7=-6.8;TTR act confirm=2.5
Cn1c(CNc2ccccc2F)nc2ccccc21	0.7
SMILES	TTR transcr act	others
O=C(NCc1ccccc1)c1ccc(C(=O)NCc2ccccc2)cc1	-1.6
On1c(-c2ccccc2)nc2ccccc21	11.4*	TTR inh HuH7=-8.1;TTR act confirm=-0.5
CN(N=Nc1nc[nH]c1C(=O)NN)C1CCCCC1	5.0
CCC(Sc1nc(N)c(NC(=O)c2ccc(Br)o2)c(=O)[nH]1)C(=O)O (configuration not stated)	12.4*	TTR inh HuH7=-9.7;TTR act confirm=0.1
C[C@H]1[C@@H](c2ccccc2)Oc2ccc(Cl)cc2S(=O)(=O)N1Cc1cccc(F)c1	1.9
CCOC(=O)c1cn(Cc2ccccc2)nn1	0.5
COc1cccc(CNC(=O)CCCNC(=O)c2ccc(Cl)cc2)c1	0.2
CCOC(=O)[C@@]12CCC3=C1N(CCC3)C(=O)[C@H](CC(=O)NCCCOC)C2	-0.2
CC(C)(C)OC(=O)N1CCC(NC(=O)c2nc[nH]c2C(=O)NCC(=O)OCc2ccccc2)CC1	-2.3
COc1ccc(S(=O)(=O)N2CCCCCC2)cc1NC(=O)CCCOc1ccccc1	-0.4
O=C(N1CCN(c2ncccn2)CC1)C12CC3CC(CC(C3)C1)C2	-1.2
Cn1c(=O)cc(OCCCC(=O)Nc2cc(C(F)(F)F)ccn2)c2ccccc21	1.9
C[C@@H]1CN([C@@H](C)CO)C(=O)CCCn2cc(nn2)CO[C@H]1CN(C)S(=O)(=O)c1cccc(C#N)c1	-1.5
O=c1[nH]nnc2cc(Cl)ccc12	1.7
Cn1c(CSc2nc3ccccc3s2)n[nH]c1=S	-1.6
COC(=O)c1sccc1NC(=O)c1cccc(OC)c1	1.0
Nc1o[nH]c(=O)c1C1CCCCC1	-0.5
CC(C)CN(CCCNC(=O)CN1C(=O)COc2ccc(S(=O)(=O)N3CCC(C)CC3)cc21)CC(C)C	-0.4
COc1ccc(Cl)cc1NC(=O)c1[nH]nc(OC)c1[N+](=O)[O-]	-2.3
Cc1c(N(C)C(=O)C23CC4CC(CC(C4)C2)C3)c(=O)n(-c2ccccc2)n1C	-1.2
C[C@@H]1N[C@H]2N(C1=O)c1ccccc1[C@@]21C[C@@H]2C(=O)N[C@](C)(O1)c1nc3ccccc3c(=O)n12	5.8
C#CCN(C[C@H]1[C@H](OC(=O)NCc2ccccc2F)[C@H](OC(=O)NCc2ccccc2F)C[C@H]2C(=O)N(c3ccccc3)C(=O)[C@@H]12)S(=O)(=O)c1ccc(C)cc1	0.1
COc1ccc(C(=O)N/C(=C\c2cn(S(=O)(=O)N(C)C)c3ccccc23)C(=O)NCCN2CCOCC2)cc1	0.6
Cn1nccc1C(=O)N/N=C/c1cccnc1	-1.6
CN(C(=O)c1ccc(NC(=O)Cc2cccc(NC(=O)C3CCN(C(=O)C4CCCC4)CC3)c2)cc1)C1CC1	-0.5
SMILES	TTR transcr act	others
O=C(CNC(=O)c1ccccc1)OC1CCCCC1	0.9
Cc1cc2nc(-c3ccccc3)c(CC3CCCCC3)n2c(C)c1Br	22.5*	TTR inh HuH7=-8.1;TTR act confirm=0.7
O=C(NCCc1ccccc1)OCc1cn(-c2cccc(C(F)(F)F)c2)nn1	4.2
C[C@@H](NC(=O)c1nc[nH]c1C(=O)NCC(=O)OC(C)(C)C)c1ccccc1	3.9
Cc1cc(C)cc(NC(=O)O[C@@H]2CC[C@@]34CCCN3C(=O)CCC[C@H]4C2)c1	-1.5
Cc1cc(C(=O)NCCCN2CCOCC2)n(-c2ccccc2)n1	17.5*	TTR inh HuH7=-3.2;TTR act confirm=0.0
O=C(CCCOc1ccccc1)N1CCN(S(=O)(=O)c2cccs2)CC1	26.9*	TTR inh HuH7=-10.1;TTR act confirm=3.8
c1ccc(-c2nnc(-c3ccccn3)nn2)nc1	10.3*	TTR inh HuH7=-2.3;TTR act confirm=-0.3
CC(C)(C)c1ccc(S(=O)(=O)Nc2ccc(C(O)(C(F)(F)F)C(F)(F)F)cc2)cc1	0.1
COc1cccc(C2CC(c3cccs3)=NN2C(=S)Nc2ccccc2)c1OC (configuration not stated)	2.1
COC(=O)c1sccc1NC(=O)Nc1cc(C)cc(C)c1	-1.6

Assay outcomes from PubChem BioAssay.
